Screens: PubChem BioAssay, several laboratories
Mdm2-MdmX inh – inhibitors of human Mdm2-MdmX association, primary screen, cell-based, luminescence, split luciferase, SaOS-2, uHTS; 330,000 tested, 3% active; SaOS-2 split-luciferase Mdm2/MdmX complementation; inhibition, % at 8 µM;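 active = inhibition of at least 50% at 8 µM in the primary screen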
Target sequence (O15151 whole entry, looked up): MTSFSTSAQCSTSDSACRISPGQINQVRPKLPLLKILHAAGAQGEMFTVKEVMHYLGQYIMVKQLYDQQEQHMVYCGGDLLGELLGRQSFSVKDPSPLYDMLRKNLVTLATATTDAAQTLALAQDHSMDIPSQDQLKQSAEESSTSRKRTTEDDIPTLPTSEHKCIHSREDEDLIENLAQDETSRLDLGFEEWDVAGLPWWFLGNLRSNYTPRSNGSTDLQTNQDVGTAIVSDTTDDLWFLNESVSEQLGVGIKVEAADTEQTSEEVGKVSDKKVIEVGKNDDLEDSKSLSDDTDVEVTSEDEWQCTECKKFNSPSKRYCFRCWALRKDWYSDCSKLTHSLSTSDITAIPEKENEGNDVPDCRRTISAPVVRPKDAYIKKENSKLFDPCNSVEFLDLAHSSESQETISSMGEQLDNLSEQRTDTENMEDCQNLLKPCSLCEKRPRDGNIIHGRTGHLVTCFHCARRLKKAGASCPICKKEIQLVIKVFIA
Target sequence (Q00987 whole entry, looked up): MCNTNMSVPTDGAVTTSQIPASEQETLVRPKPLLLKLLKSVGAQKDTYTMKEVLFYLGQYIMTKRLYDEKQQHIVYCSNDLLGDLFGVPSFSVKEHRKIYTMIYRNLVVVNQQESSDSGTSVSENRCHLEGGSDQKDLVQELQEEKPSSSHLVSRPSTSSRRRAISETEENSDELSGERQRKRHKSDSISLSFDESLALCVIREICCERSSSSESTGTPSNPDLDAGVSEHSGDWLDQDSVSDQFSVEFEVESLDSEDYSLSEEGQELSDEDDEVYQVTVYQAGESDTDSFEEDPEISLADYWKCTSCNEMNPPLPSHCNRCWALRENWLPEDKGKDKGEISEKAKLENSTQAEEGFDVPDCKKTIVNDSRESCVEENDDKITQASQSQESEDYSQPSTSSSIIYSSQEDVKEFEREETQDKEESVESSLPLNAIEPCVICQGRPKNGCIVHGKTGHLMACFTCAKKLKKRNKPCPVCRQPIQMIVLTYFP
MPTP inh – mitochondrial permeability transition pore inhibitors, primary screen, biochemical, isolated mouse mitochondria, absorbance | AID 602449, 2012 | 360,000 tested, 1.4% active | Ca2+ swelling absorbance, 30 min | inhibition, % at 10 µM;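 active = inhibition of 50% or more, scaled per plate between neutral and stimulator controls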;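 note: 0% = DMSO wells given calcium and 100% = 1 mM EGTA wells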
Calb FLC – C. albicans growth inhibition with fluconazole, primary screen, CaCi-2 strain, Alamar Blue fluorescence; C. albicans CaCi-2 (fluconazole-resistant clinical isolate) + fluconazole, 48 h; growth inhibition, % (no concentration beside the values); 300,000 tested, 0.57% active;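 active = growth inhibition above about 58% in most replicates, limit read from the data, passing the limit was not always enough; inconclusive = exactly half the replicates above a set limit; inactive = most replicates below a set limit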;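 note: all wells also contain fluconazole at 8 µg/ml as a sub-toxic cotreatment; 0% = median of DMSO wells and 100% = median of geldanamycin control wells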
Beta cell apopt – inhibitors of cytokine-induced beta cell apoptosis, primary screen, luminescence | INS-1E cytokine-induced death, ATP luminescence, 48 h; percent of positive-control rescue, neutral wells zero | protection from apoptosis, % (no concentration beside the values) | 300,000 tested, 0.8% active;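 active = Every replicate reaches about 75%, or at least half do and their mean reaches it too, limit read from the data; inconclusive = At least half of replicates reach the limit but their mean does not; inactive = Under half of replicates reach the limit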;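 note: 0% = cytokine-treated negative control wells and 100% = positive control rescue; higher means more ATP so stronger rescue from cytokine killing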
CSC inhib – cancer stem cell viability inhibitors, primary screen, luminescence; cancer stem cell-like cells viability; inhibition, % at 7.5 µM; 300,000 tested, 1.1% active; in the data active = inhibition above about 75%; inconclusive = no clear call, values can overlap the other calls; tested in HMLE shEcad cells
Rh123 counter – fluorescence retest of MPTP screen hits in isolated mitochondria, single concentration; shares compounds with MPTP inh; membrane potential, Rhodamine 123 fluorescence; inhibition, % at 10 µM; 5,000 tested, 78% active; AID 624504, 2012; in the data active = inhibition above about 22%;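 note: 0% = DMSO vehicle and 100% = positive control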
MPTP abs DR – mitochondrial permeability transition pore inhibitors, dose response, biochemical, absorbance, uHTS hits | 780 tested, 58% active | IC50, µM | isolated mitochondria swelling | AID 651561, 2012 | shares compounds with MPTP inh; in the data active = IC50 below about 20 µM
MPTP counter DR – fluorescent counter-screen in isolated mitochondria, dose response, counter-screen for MPTP inhibitor project, biochemical, fluorescence, uHTS hits | isolated mitochondria counterscreen, fluorescence read-out | shares compounds with MPTP inh | 780 tested, 49% active | AID 651564, 2012 | IC50, µM; in the data active = IC50 below about 80 µM
Starred values were filed as active, the others as inactive; i = inactive; ? = inconclusive; nt = no result given. This is a sample that favours compounds with a hit; in the whole collection about 4.8% have one here.

SMILES	Mdm2-MdmX inh	MPTP inh	Calb FLC	Beta cell apopt	CSC inhib	Rh123 counter	others
CCCCNc1c(-c2ccc(F)cc2)nc2nc(C)cc(C)n12	nt	0	nt	nt	nt	nt
O=C(NNc1c2ccccc2nc2ccccc12)c1ccccc1O	37	87*	-14	12	?	43*
Cc1cccc(N2CCN(C(=O)c3cc4c(=O)n(C)c5ccccc5c4n3C)CC2)c1C	35	-1	2	2	3	nt
Cc1csc(=O)n1CC(=O)OCC(=O)Nc1ccc(Cl)cc1F	4	0	11	nt	-18	nt
CC(=O)Nc1ccc(S(=O)(=O)Oc2ccc(N3C(=O)C4CCCCC4C3=O)cc2)cc1 (stereo not given)	11	83*	-17	11	1	52*
CC(NC(=S)NC1CCC(C(C)(C)C)CC1)c1ccccc1 (stereo not given)	21	55*	-26	28	30	87*
CCN1CCN(c2ccc(S(=O)(=O)N3CCCCC3)cc2NC(=O)CC(C)c2ccccc2)CC1 (stereo not given)	18	2	-1	2	-10	nt
Fc1ccc(CCNC(=S)Nc2ccc(F)c(Cl)c2)cc1	28	103*	-45	-4	46	95*
COC(=O)c1ccc2nc(Nc3nc4ccc(F)cc4s3)sc2c1	nt	89*	1	-4	53	72*
CCc1ccc(NC(=O)CSc2nc3ncc(Br)cc3[nH]2)cc1	20	54*	-10	12	28	88*
Fc1cccc(NC(=S)NCCc2ccccc2)c1	-7	71*	-60	5	3	87*
Cc1ccc(OCCNS(=O)(=O)c2ccc(N3CCCC3=O)cc2)cc1C	16	104*	11	43	-2	92*
Cc1cccc(NC(=O)c2cc(-c3cc(C)ccc3O)n[nH]2)c1	-72	1	20	-7	-5	nt
Cc1nc2ccccc2c2c1CC(C(C)(Cl)Br)O2 (stereo not given)	15	60*	29	57	-10	84*
N#C/C(=N\Nc1ccc(S(=O)(=O)N2CCCCC2)cc1)C(N)=S	-4	79*	-12	7	20	79*
COc1ccccc1-c1sc2cc3c(cc2c1-c1ccc(OCCN2CCOCC2)cc1)OCO3	47	-1	nt	nt	nt	nt
COc1ccc(NC(=O)Nc2ccccc2OC)cc1	-27	-1	-20	7	-20	nt
CCCCC(=O)Nc1cccc(-c2csc(-c3ccccc3)n2)c1	-1	57*	35	-6	68	58*
CCOC(=O)c1cc(-c2ccccc2)sc1NC(=O)C(C)OC(=O)c1cccnc1OCC (stereo not given)	-3	68*	0	-7	nt	-1	MPTP abs DR=>100;MPTP counter DR=>80
O=C(C1CCCCC1)N1C[C@@H](O)[C@H](n2cc(-c3ccc(F)cc3)nn2)C[C@@H]1c1ccc(Cl)cc1	nt	-1	nt	nt	nt	nt
CC(C(=O)N1CCCCC1)N(C)CC(=O)Nc1cccc(F)c1 (stereo not given)	24	nt	nt	-5	nt	nt
O=C(NC(c1ccc(-c2ccccc2)cc1)c1cnccn1)C1CCN(CCN2C(=O)c3ccccc3C2=O)CC1 (stereo not given)	nt	1	nt	nt	nt	nt
COc1cc(NC(=O)NCCN2CCN(c3ccc(Cl)cc3)CC2)ccc1C	24	70*	?	4	8	-6	MPTP abs DR=>100;MPTP counter DR=73*
CN1CCN(C2Cc3ccccc3Sc3cc(C(F)(F)F)ccc32)CC1 (stereo not given)	50	nt	53	41	?	nt
Cc1c(C(=O)Nc2cccc([N+](=O)[O-])c2)csc1-c1ccccc1	45	85*	-11	3	14	89*
CCOC(=O)c1ccc(NC(=S)NCc2ccco2)cc1	-7	65*	3	0	3	72*
CCSc1nnc(NC(=O)CSc2nc(CC)nc3c2c(=O)n(C)c(=O)n3C)s1	22	66*	-1	-3	-2	19	MPTP abs DR=i;MPTP counter DR=>80
O=C(NNC(=S)NC(=O)c1ccccc1[N+](=O)[O-])c1ccc(Cl)cc1Cl	7	0	62	8	-16	nt
Cc1ccc(N=Cc2cc(Cc3ccccc3Cl)cc([N+](=O)[O-])c2O)c(O)c1	37	84*	109*	4	70	53*
CC1(C(=O)O)CCCN1C(=O)c1ccco1 (stereo not given)	nt	0	nt	nt	nt	nt
